Screening results: PubChem BioAssay, National Center for Advancing Translational Sciences (NCATS)
PTAP-TSG101 blk: TSG101-PTAP interaction inhibition, HIV-1 budding. Fluorescence polarization, FITC-PTAP peptide/Tsg101, 20 min. Potency, µM (series often up to 115 µM), hits mostly inhibitors. 44,000 tested, under 10 active. AID 1347069; further: potency means the concentration at half of the fitted maximal effect; 0% is about no effect
Target sequence (Q99816 whole entry, looked up): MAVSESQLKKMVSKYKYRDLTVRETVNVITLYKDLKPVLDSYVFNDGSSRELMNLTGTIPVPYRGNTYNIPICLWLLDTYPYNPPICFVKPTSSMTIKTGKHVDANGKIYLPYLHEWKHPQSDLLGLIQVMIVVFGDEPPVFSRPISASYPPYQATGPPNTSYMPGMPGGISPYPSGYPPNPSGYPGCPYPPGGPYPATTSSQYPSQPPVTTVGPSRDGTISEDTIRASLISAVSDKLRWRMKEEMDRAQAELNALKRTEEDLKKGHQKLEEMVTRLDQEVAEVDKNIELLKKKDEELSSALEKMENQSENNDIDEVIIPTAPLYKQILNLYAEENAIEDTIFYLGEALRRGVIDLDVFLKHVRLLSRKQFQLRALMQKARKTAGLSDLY
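Read-out is FITC fluorescence polarization. Compounds were added to Tsg101 binding domain (10 uM final), then FITC-PTAP peptide (50 nM final), 20 min at r.t. Total S+P intensity flags fluorescent compounds.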
B2AR arrestin ag: beta-arrestin recruitment by human beta2-adrenergic receptor ligands | 44,000 tested, under 10 active | HTLA Tango cells, beta-arrestin recruitment, luciferase luminescence, 18 h | AID 1347077 | Potency, µM (titrated, usually from 46.1 µM), hits mostly activators | P07550;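 further: potency means the concentration at half of the fitted maximal effect; 0% = DMSO and full agonism = EC100 isoproterenol or metaproterenol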
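Tango cells (recombinant beta2-AR, beta-arrestin, tTA-driven luciferase), 1500/well in DMEM 1% FBS, treated 18 h at 37 °C with compounds up to 46 µM; luciferin mix added, luminescence read after 15 min; %activity curves fitted and curve-classed.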
DRV1 agonist: agonists of human resolvin D1 receptor DRV1 (GPR32); CHO-K1 GPR32 beta-arrestin PathHunter luminescence, 90 min; zero percent set by DMSO-only wells; activation, % at 76.9 µM; 48,000 compounds, 2.5% hits; AID 1346428;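 active means activation of at least 60% and not above a set upper limit, about 1 call in 100 departs from these limits; inconclusive means activation of 40% to 60%, or above that upper limit; inactive means activation under 40%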; further: 0% is about no effect
Target sequence (O75388 whole entry, looked up): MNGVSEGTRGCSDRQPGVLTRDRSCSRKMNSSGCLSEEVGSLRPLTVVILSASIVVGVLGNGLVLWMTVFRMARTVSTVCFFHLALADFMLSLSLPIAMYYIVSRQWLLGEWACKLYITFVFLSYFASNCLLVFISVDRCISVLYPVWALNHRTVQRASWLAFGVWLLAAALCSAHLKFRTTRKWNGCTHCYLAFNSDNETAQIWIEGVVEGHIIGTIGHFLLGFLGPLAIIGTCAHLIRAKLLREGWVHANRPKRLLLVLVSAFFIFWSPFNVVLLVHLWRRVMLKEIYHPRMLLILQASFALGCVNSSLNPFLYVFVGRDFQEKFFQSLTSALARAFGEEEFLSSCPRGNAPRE
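Readings come from a cell-based beta-arrestin complementation format: CHO-K1 GPR32 stable cells (2,500/well) treated 90 min with compounds, then beta-Gal substrate added for 1 h before chemiluminescence imaging.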
HTT promoter inh: inhibits huntingtin promoter activity. AID 1508623. Potency, µM (top dose mostly 57.5 µM), inactives show at the highest dose activity change, negative = inhibition, hits mostly inhibitors. 48,000 compounds, 0.93% hits. HEK293 HTT promoter firefly luciferase reporter, 24 h; further: potency means the concentration at half of the fitted maximal effect; nearly all actives have a fitted effect of over 50% in size
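HEK293 cells carrying firefly luciferase reporters were seeded at 2,500 per well in Opti-MEM and cultured for 24 h. They were then treated with compounds at up to 57.5 uM final for 24 h at 37 degrees C before Dual-Glo luminescence readout.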
GALK inh: inhibits human galactokinase; 44,000 tested, under 10 active; recombinant GALK, Kinase-Glo ATP luminescence, 1 h; Potency, µM (top dose mostly 57.5 µM), for inactives: at the highest dose activity, negative = inhibition, most hits filed as inhibitors;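 further: plate controls were full GALK reaction for no effect and reaction lacking GALK for full effect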
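5 nM GALK with 35 µM ATP and 100 µM galactose in HEPES pH 8.0, MgCl2, NaCl, DTT, BSA; 1 h RT reaction, remaining ATP detected by Kinase-Glo Plus luminescence after 10 min; qHTS concentration series.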
HTT-AS promoter: activates huntingtin-antisense promoter activity; HEK293 HTT-AS promoter firefly luciferase reporter, 24 h; response scale: percent change from vehicle, -100% = no light; Potency, µM (series often up to 57.5 µM), for the others: top-dose activity change, positive = activation, most hits filed as activators; 48,000 compounds, 0.24% hits; further: potency means the concentration at half of the fitted maximal effect; nearly all actives have a fitted effect of over 55% in size
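Quantitative HTS used concentration series of up to 57.5 uM final on HEK293 luciferase reporter cells, 24 h at 37 degrees C. Readout was Dual-Glo firefly luminescence.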
* = called active by the depositor; [ ] = another dose, or the depositor's remark. Most compounds without a hit are left out; they make up all but 3.6% or so of the library. Unless noted, the call rests on the fitted dose curve; in most records, active means well fitted curve in the direction sought with a large enough effect; inconclusive means small, poorly fitted or top-dose-only effect, or another doubt; inactive means no such curve, though single readings can be large; an effect the other way counts as inactive or inconclusive.

How did COc1cc(CNC(=O)c2ccc3nc(Cc4ccccc4)oc3c2)cc(OC)c1OC do in these assays?
PTAP-TSG101 blk: inactive; B2AR arrestin ag: inactive; DRV1 agonist: 14; HTT promoter inh: 14µM*; GALK inh: 4%; HTT-AS promoter: -45%

What do the screens show for `O=C(CSc1nc2ccncc2[nH]1)Nc1ccccc1C(F)(F)F`?
PTAP-TSG101 blk: inactive; B2AR arrestin ag: inactive; DRV1 agonist: 9; HTT promoter inh: inconclusive; GALK inh: 2%; HTT-AS promoter: -41%

What do the screens show for `COc1cccc(CNCCSc2nnnn2C)c1OCc1ccc(F)cc1`?
PTAP-TSG101 blk: inactive; B2AR arrestin ag: inactive; DRV1 agonist: 81*; HTT promoter inh: -7%; GALK inh: inconclusive; HTT-AS promoter: -20%

What do the screens show for `CCCOc1ccccc1C(=O)Nc1ccc(-c2nc3ccc(C)cc3s2)cc1`?
PTAP-TSG101 blk: inactive; B2AR arrestin ag: inactive; DRV1 agonist: 4; HTT promoter inh: -15%; GALK inh: -3%; HTT-AS promoter: 2.2µM*

How did CCC(=O)O[C@]1(C(=O)COC)[C@@H](C)C[C@H]2[C@@H]3CCC4=CC(=O)C=C[C@]4(C)C3(F)[C@@H](O)C[C@@]21C (stereo not given in full) do in these assays?
DRV1 agonist: 9; HTT promoter inh: -1%; HTT-AS promoter: -9%

What do the screens show for `CC(=O)c1cccc(NS(=O)(=O)c2ccc3[nH]c4c(c3c2)CCCCCC4)c1`?
PTAP-TSG101 blk: inactive; B2AR arrestin ag: inactive; DRV1 agonist: 100*; HTT promoter inh: inconclusive; GALK inh: -6%; HTT-AS promoter: -31%

Results for Cn1cc(C(=O)N2CCN(c3cccc(C(F)(F)F)c3)CC2)c2c3ccccc3n(C)c2c1=O ?
PTAP-TSG101 blk: inactive; B2AR arrestin ag: inactive; DRV1 agonist: 118*; HTT promoter inh: inconclusive; GALK inh: -6%; HTT-AS promoter: -41%

Results for O=C(Cn1c(=O)oc2cc(S(=O)(=O)NCc3ccccc3)ccc21)Nc1ccc(F)c(Cl)c1 ?
PTAP-TSG101 blk: inactive; B2AR arrestin ag: inactive; DRV1 agonist: 21; HTT promoter inh: inconclusive; GALK inh: 4%; HTT-AS promoter: -28%

What do the screens show for `COc1ccc(CNC(=O)C(=O)NCC(c2cccnc2)N2CCN(c3ccccc3F)CC2)cc1` (stereo not given)?
PTAP-TSG101 blk: inactive; B2AR arrestin ag: inactive; DRV1 agonist: 17; HTT promoter inh: 13µM*; GALK inh: 3%; HTT-AS promoter: -48%

What do the screens show for `O=C(Nc1ccc(Br)cc1)C1CCCN1S(=O)(=O)c1ccc(F)cc1` (stereo not given)?
PTAP-TSG101 blk: inactive; B2AR arrestin ag: inactive; DRV1 agonist: -4; HTT promoter inh: 35µM*; GALK inh: 0%; HTT-AS promoter: -42%

What do the screens show for `Cc1nnc(NC(=O)c2ccccc2)s1`?
PTAP-TSG101 blk: inactive; B2AR arrestin ag: inactive; DRV1 agonist: -3; HTT promoter inh: 62%; GALK inh: 1%; HTT-AS promoter: inconclusive

How did Cc1ccc(NC(=O)Cn2c(=O)oc3cc(S(=O)(=O)NCc4ccccc4)ccc32)cc1 do in these assays?
PTAP-TSG101 blk: inactive; B2AR arrestin ag: inactive; DRV1 agonist: 81*; HTT promoter inh: inconclusive; GALK inh: 2%; HTT-AS promoter: -31%

What do the screens show for `O=C(Nc1ccc(Cl)c(Cl)c1)C1CC1`?
DRV1 agonist: 83*; HTT promoter inh: 0%; HTT-AS promoter: -5%

How did COc1cc(=C2C=c3ccccc3=N2)[nH]c1=Cc1[nH]c(C)cc1C do in these assays?
HTT promoter inh: inconclusive; HTT-AS promoter: -47%

How did CCn1cc(C(=O)N2CCN(c3cccc(C)c3C)CC2)c2cc(OC)c(OC)cc2c1=O do in these assays?
PTAP-TSG101 blk: inconclusive; B2AR arrestin ag: inactive; DRV1 agonist: 76*; HTT promoter inh: -16%; GALK inh: 0%; HTT-AS promoter: -19%

How did CCS(=O)(=O)c1ccccc1C(=O)N1CCN(c2nc3ccccc3s2)CC1 do in these assays?
PTAP-TSG101 blk: inactive; B2AR arrestin ag: inactive; DRV1 agonist: 15; HTT promoter inh: 14µM*; GALK inh: -2%; HTT-AS promoter: -44%

What do the screens show for `Cc1cccc(-n2c(-c3ccco3)nc3c(cnn3-c3ccc(F)cc3)c2=O)c1`?
PTAP-TSG101 blk: inactive; B2AR arrestin ag: inactive; DRV1 agonist: 21; HTT promoter inh: 18µM*; GALK inh: 0%; HTT-AS promoter: -39%

Results for CC(=O)c1cccc(NS(=O)(=O)c2ccc3[nH]c4c(c3c2)CCCCC4)c1 ?
PTAP-TSG101 blk: inactive; B2AR arrestin ag: inactive; DRV1 agonist: 32; HTT promoter inh: inconclusive; GALK inh: 1%; HTT-AS promoter: -75%

Results for Cc1ccc(C2CC(=O)Nc3cc4c(cc32)OCCO4)cc1Br (stereo not given) ?
PTAP-TSG101 blk: inactive; B2AR arrestin ag: inactive; DRV1 agonist: -8; HTT promoter inh: 25µM*; GALK inh: -10%; HTT-AS promoter: -41%

How did Cn1nc(-c2ccc(OCC(=O)Nc3cccc(C(F)(F)F)c3)cc2)c2ccccc2c1=O do in these assays?
PTAP-TSG101 blk: inactive; B2AR arrestin ag: inactive; DRV1 agonist: 85*; HTT promoter inh: inconclusive; GALK inh: 3%; HTT-AS promoter: -49%

What do the screens show for `Cc1nc(NC(=O)N2CCC[C@@H]2C(N)=O)sc1-c1csc(C(C)(C)C)n1`?
HTT promoter inh: -5%; HTT-AS promoter: 10%

What do the screens show for `CCc1c(O)cc(O)c(C(=O)c2ccc(OCCN3CCOCC3)c(OC)c2)c1CC(=O)N(CCOC)CCOC`?
HTT promoter inh: inconclusive; HTT-AS promoter: -54%

Results for O=C(COC(=O)CCCC1=NS(=O)(=O)c2ccccc2N1)Nc1ccc(Br)cc1 ?
PTAP-TSG101 blk: inactive; B2AR arrestin ag: inactive; DRV1 agonist: inconclusive; HTT promoter inh: -10%; GALK inh: -2%; HTT-AS promoter: -19%

How did CCCCCNC(=O)N1CCC(CN(Cc2ccc(Cl)cc2)Cc2ccc([N+](=O)[O-])s2)C1 (stereo not given) do in these assays?
HTT promoter inh: -9%; HTT-AS promoter: -16%

What do the screens show for `CC(=O)c1cccc(NC(=O)CN2C=NS(=O)(=O)c3ccc(C)cc32)c1`?
PTAP-TSG101 blk: inactive; B2AR arrestin ag: inactive; DRV1 agonist: -5; HTT promoter inh: 9%; GALK inh: 2%; HTT-AS promoter: -7%

How did Cc1ccccc1C(C(=O)NC1CCCC1)N(C(=O)Cn1cnc2ccccc21)c1cccc(F)c1 (stereo not given) do in these assays?
HTT promoter inh: -3%; HTT-AS promoter: -19%

How did OCCN1C[C@H](O)[C@@H](O)[C@H](O)[C@@H]1CO do in these assays?
HTT promoter inh: 5%; HTT-AS promoter: -5%
